Shown are actives, neighbours in structure and some others; about 4.3% of the full set was active somewhere.
NadD inh = blocks S. aureus nicotinate mononucleotide adenylyltransferase; actives 0.78% (n = 360,000); inhibition, % at 20 µM; purified NadD enzyme, colorimetric absorbance read-out; in the data active means inhibition above about 26%
NR3A LBD binder = NR3A (human) ligand-binding domain modulation. Tm shift relative to glycine control, % at 25 µM. actives 2.5% (n = 340,000). AID 1259313. NR3A LBD differential scanning fluorimetry, Tm shift; 0% = protein alone, 100% = glycine-bound protein;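 active means melting temperature shift of at least 10% of the positive control shift, at one fixed dose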
rCAG RNA binder = molecules binding r(CAG) RNA repeats; r(CAG) RNA repeat, TO-PRO-1 dye displacement fluorescence; AID 651821; inhibition, % at 3 µM; actives 1.3% (n = 370,000);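 active means inhibition above the plate cutoff, the mean of all test compounds on that plate plus 3 SD, cut at about 35% in these data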;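 further: 0% = DMSO alone and 100% = 100 µM mitoxantrone as full dye displacement; higher means more dye released from RNA so lower well fluorescence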
FAS TE block = inhibitors of human fatty acid synthase thioesterase domain; P49327; recombinant FAS-TE, OMFH fluorogenic substrate, fluorescence endpoint; inhibition, % at 15 µM; actives 0.67% (n = 360,000); AID 602261;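 active means compounds whose normalised, plate-corrected inhibition of enzyme fluorescence in the single-dose primary screen is 50% or more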;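 further: 0% = DMSO with enzyme and 100% = substrate without enzyme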
Target sequence (P49327 whole entry, looked up, the tested form may be a part): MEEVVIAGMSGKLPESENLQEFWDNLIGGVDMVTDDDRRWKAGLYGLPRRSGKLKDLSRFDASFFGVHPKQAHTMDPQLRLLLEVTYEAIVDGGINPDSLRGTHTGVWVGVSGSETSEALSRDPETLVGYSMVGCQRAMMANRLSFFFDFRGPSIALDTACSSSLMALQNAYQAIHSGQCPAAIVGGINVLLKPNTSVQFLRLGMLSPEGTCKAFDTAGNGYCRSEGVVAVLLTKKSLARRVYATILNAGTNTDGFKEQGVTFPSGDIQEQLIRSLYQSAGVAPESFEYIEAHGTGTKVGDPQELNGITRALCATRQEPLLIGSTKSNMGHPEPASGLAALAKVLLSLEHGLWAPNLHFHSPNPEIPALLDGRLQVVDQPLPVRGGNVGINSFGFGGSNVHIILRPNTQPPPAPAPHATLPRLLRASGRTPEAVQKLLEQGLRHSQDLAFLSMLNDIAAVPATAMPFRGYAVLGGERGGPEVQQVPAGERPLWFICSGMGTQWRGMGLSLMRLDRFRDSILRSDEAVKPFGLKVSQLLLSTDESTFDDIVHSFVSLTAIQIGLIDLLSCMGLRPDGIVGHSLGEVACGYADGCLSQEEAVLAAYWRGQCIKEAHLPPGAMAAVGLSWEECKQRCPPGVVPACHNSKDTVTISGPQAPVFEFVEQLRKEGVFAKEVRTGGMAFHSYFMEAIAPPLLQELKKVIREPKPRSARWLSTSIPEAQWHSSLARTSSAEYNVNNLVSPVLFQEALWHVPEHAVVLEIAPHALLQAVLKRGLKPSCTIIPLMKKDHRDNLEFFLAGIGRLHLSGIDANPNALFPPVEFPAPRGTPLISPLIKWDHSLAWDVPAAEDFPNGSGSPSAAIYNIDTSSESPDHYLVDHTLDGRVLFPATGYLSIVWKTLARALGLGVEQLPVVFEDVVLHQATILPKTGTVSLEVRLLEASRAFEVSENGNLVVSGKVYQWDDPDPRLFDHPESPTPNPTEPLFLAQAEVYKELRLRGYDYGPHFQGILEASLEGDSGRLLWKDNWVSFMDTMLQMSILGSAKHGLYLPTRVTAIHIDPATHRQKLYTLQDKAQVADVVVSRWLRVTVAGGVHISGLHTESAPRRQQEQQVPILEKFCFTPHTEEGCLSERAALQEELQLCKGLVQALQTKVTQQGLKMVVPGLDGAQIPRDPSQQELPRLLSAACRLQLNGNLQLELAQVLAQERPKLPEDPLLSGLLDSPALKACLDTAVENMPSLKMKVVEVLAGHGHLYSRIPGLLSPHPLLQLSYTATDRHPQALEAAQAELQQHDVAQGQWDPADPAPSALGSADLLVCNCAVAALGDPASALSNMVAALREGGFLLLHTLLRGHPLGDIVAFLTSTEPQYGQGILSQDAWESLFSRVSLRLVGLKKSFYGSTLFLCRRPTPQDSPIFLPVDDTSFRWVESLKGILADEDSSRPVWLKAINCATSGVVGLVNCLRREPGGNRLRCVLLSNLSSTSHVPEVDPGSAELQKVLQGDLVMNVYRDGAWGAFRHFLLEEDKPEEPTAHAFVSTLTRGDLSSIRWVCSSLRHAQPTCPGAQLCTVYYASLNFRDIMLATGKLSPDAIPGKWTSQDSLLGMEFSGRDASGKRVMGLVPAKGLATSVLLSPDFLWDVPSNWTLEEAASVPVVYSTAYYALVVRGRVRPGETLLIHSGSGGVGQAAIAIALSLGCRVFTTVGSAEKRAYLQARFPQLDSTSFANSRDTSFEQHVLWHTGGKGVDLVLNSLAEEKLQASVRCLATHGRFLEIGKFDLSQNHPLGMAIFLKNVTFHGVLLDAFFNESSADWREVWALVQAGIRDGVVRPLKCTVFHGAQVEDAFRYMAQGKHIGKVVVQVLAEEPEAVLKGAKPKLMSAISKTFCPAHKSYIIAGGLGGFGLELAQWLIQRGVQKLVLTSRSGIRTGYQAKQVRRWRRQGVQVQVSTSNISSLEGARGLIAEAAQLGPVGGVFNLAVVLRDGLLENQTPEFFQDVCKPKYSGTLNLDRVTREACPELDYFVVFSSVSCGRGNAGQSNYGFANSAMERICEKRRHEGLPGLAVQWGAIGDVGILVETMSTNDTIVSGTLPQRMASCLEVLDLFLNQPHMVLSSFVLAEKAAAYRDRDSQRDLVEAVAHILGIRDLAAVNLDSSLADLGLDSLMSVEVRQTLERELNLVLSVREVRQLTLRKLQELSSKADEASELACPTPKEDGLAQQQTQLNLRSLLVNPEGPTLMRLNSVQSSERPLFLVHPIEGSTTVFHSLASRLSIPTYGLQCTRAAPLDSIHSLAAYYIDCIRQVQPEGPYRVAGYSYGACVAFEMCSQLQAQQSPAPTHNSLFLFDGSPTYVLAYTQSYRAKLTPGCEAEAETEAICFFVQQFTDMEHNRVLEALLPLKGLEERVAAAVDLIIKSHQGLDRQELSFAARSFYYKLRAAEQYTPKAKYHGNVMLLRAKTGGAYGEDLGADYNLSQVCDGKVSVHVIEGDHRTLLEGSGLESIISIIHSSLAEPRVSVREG
rCAG bind conf = r(CAG) RNA repeat binding, confirmation; shares compounds with rCAG RNA binder; TO-PRO-1 dye displacement fluorescence; actives 70% (n = 4,300); inhibition, % at 3 µM;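 active means inhibition above a per-plate cutoff, the mean inhibition of sample wells plus 3 SD, cut at about 35% in these data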;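 further: loss of TO-PRO-1 fluorescence as compound displaces dye from 1x1 AA loop RNA; 0% = DMSO only wells and 100% = 100 µM mitoxantrone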
DNA CAG counter = counter-screen for rCAG RNA binders: DNA CAG dye complex inhibitors; shares compounds with rCAG RNA binder; d(CAG) DNA oligo TO-PRO-1 dye displacement, fluorescence; inhibition, % at 3 µM; actives 94% (n = 4,300); AID 652068;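 active means inhibition above its plate's cutoff, the mean test-well inhibition plus 3 SD, cut at about 4.8% in these data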;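 further: 0% = DNA dye mix with DMSO and 100% = 100 µM mitoxantrone; hits displace the dye from DNA and so lower well fluorescence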
Numbers without * were called inactive; · = not tested or not shown.

SMILES	NadD inh	NR3A LBD binder	rCAG RNA binder	FAS TE block	rCAG bind conf	DNA CAG counter
CN1C(=O)NC(=O)C(N=Nc2ccc(Cl)cc2)C1=O (stereo not drawn)	0.4	-1.1	3.6	-5.2	·	·
Cc1cc2c(cc1C)NP(=S)(c1ccccc1)N2	0.6	-0.5	3.6	3.8	·	·
COc1cc2c(cc1OC)-c1c3c(cc4c1[C@@H](C2)N(C)CC4)OCO3	11.9	-5.2	1.3	7.4	·	·
CCN1C(=O)C(=C/C=C/c2ccco2)C(=O)N(CC)C1=S	22.1	-5.4	56.5*	-6.4	48.7*	17.2*
CCOC(=O)c1[nH]c2ccc(OC)cc2c1C(SCC(=O)O)c1ccc(C(F)(F)F)cc1 (stereo not drawn)	-2.2	-3.1	56.3*	1.8	50.8*	14.4*
O=C1NC(=O)N(Cc2ccc(F)cc2)C(=O)/C1=C\c1ccc([N+](=O)[O-])s1	36.6*	-7.4	92.7*	2.0	79.5*	39.6*
CCC12CCN(CC3(O)CC3)C(Cc3ccc(O)cc31)C2(C)C (stereo not drawn)	·	·	2.6	·	·	·
O=[N+]([O-])c1cc(S(=O)(=O)c2ccc(O)c([N+](=O)[O-])c2)ccc1O	1.6	0.6	38.3*	-5.5	21.7	7.7*
CN1CC[C@@H]2CN[C@H](c3ccccc3Br)C[C@@H]21	·	·	5.3	·	·	·
O=C1NC(=S)N(c2ccccc2)C(=O)/C1=C/c1ccco1	4.9	-1.2	89.4*	-2.8	90.0*	63.2*
CCOC(=O)c1c(C)n(Cc2ccccc2)c2ccc(O)cc12	-12.2	-6.5	2.1	10.1	·	·
CC(=O)c1ccc2c(c1)C1C(Cl)C(Sc3ccccc3[N+](=O)[O-])CC1C(C(=O)O)N2 (stereo not drawn)	21.5	7.6	87.1*	21.3	94.8*	72.7*
COc1ccccc1/C=C1\C(=O)NC(=S)N(c2ccccc2)C1=O	2.2	3.6	17.7	-5.0	·	·
Cc1cc(Br)ccc1N1C(=O)CC(=O)NC1=O	12.2	2.4	40.3*	-10.8	4.5	3.0
COc1ccc2c3c([nH]c2c1)[C@H](C=C(C)C)N1C(=O)[C@@H]2CCCN2C(=O)[C@@H]1C3	·	·	-0.1	·	·	·
N#CC1c2ccccc2-n2nncc2CN1C(=O)c1cccnc1 (stereo not drawn)	·	·	1.7	·	·	·
CCCCn1c(=O)c(C(=O)Nc2ccccc2C)c(O)c2ccccc21	-6.1	4.3	·	20.6	·	·
O=C(N/N=C/c1c(O)n(Cc2ccc(F)cc2)c(=O)[nH]c1=O)c1ccccc1O	5.9	5.5	84.5*	20.1	67.5*	26.1*
COc1ccc(/C=C2/C(=O)N(Cc3ccco3)C(=O)N(C(C)C)C2=O)cc1	33.5*	2.4	59.6*	-0.7	76.6*	40.8*
O=C1NC(=O)N(c2cccc(Cl)c2)C(=O)/C1=C\c1ccc(Sc2nc3ccccc3[nH]2)o1	65.4*	-4.9	72.2*	9.8	49.7*	21.9*
O=c1nc(/C=C/c2ccc(Cl)cc2Cl)cc(C(F)(F)F)[nH]1	3.1	-3.8	49.4*	8.9	38.0*	10.3*
O=C1NC(=O)N(Cc2ccccc2)C(=O)/C1=C/C=C/c1ccco1	13.4	2.8	44.8*	-2.0	17.3	8.5*

Bioassay records: PubChem BioAssay, several laboratories
